What was measured:
Assay in all cases: PBM binding z-score (relative to random genomic background probes); higher = stronger binding; sequences stand for … in GC…GCGATTGACAGCGTAGAATGAAGG
[1] = system: PPARg:RXRa IVT, anti-PPARg (NR concentration 270 nM, RXRa partner concentration 90 nM)
Procedure, shortened: (§1)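 Scanned fluorescence from custom Agilent 4×180K protein-binding microarrays was regression-normalized. Binding z-scores use random background probes as reference. Ligand-free nuclear receptor dimers were incubated on the arrays for 1 h and detected with antibodies against each partner (one per run).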

[2] = system: PPARg homodimer (NR concentration 180 nM)
Procedure, shortened: as §1

[3] = system: PXR homodimer (NR concentration 270 nM)
Procedure, shortened: as §1

[4] = system: RARa:RXR (NR concentration 270 nM, RXRa partner concentration 90 nM)
Procedure, shortened: as §1

[5] = system: RARa homodimer (NR concentration 270 nM)
Procedure, shortened: as §1

[6] = system: RARb:RXRa (NR concentration 270 nM, RXRa partner concentration 90 nM)
Procedure, shortened: as §1

[7] = system: RARb homodimer (NR concentration 270 nM)
Procedure, shortened: as §1

[8] = system: PXR:RXRa (NR concentration 270 nM, RXRa partner concentration 90 nM)
Procedure, shortened: as §1

[9] = system: PPARg DBDmut:RXRa IVT, anti-PPARg (DBD mutation: PPARg1 K132A/R137A, NR concentration 270 nM, RXRa partner concentration 90 nM)
Procedure, shortened: as §1

[10] = system: PPARg DBDmut IVT, anti-PPARg (DBD mutation: PPARg1 K132A/R137A, NR concentration 270 nM)
Procedure, shortened: as §1

| Sequence | PBM binding z-score [1] | PBM binding z-score [2] | PBM binding z-score [3] | PBM binding z-score [4] | PBM binding z-score [5] | PBM binding z-score [6] | PBM binding z-score [7] | PBM binding z-score [8] | PBM binding z-score [9] | PBM binding z-score [10] |
| --- | --- | --- | --- | --- | --- | --- | --- | --- | --- | --- |
| CCGAGTAGGTTACGAGGGGTCATTCAGTGCGAAT | 4.3 | 4.32 | 10.4 | 6.71 | 1.29 | 3.35 | 3.68 | – | – | – |
| TCGAGTAGGTCACGGGGGCATTCAGGGATGAAGA | 7.67 | 3.98 | 1.77 | 5.53 | 1.36 | 4.66 | 4.32 | 4.92 | – | – |
| TCTAGTTGGTCAAAGGTCACGCACTCGAAATGCG | 6.68 | 6.55 | 1.96 | – | 4.59 | – | 5.32 | – | 3.73 | 2.56 |
| GCTTAGGGGTCAAAGGTTATAGCATGAATAGAAT | 6.52 | 2.86 | 1.2 | – | 1.8 | – | 4.64 | – | 3.02 | 2.44 |
| CGAACTAGGTCGCCAGGACAGTGAAGAGGTTGGA | 5.49 | -0.09 | -0.264 | 0.141 | -0.715 | 1.48 | 1.04 | -0.103 | – | -0.449 |
| TCTCGGAGGTCACGAAAGGTCAGAGCTCGACATC | 6.3 | 6.9 | 3.6 | – | 5.11 | – | 6.12 | – | 1.39 | 2.35 |
| CGTCAAAGTTCAACTAAGGTCACGTAAAGCACGC | 3.7 | 6.25 | 12.2 | – | 3.25 | – | 6.11 | – | 0.74 | 1.77 |
| ACTTAGGGGTCAACGAGGTTATAGCACGCGTATA | 5.93 | 3.01 | 9.1 | – | 2.38 | – | 5.02 | – | 2.39 | 2.86 |
| CGAACTAGGTCAAGGGACAGTGAAAGGCGACGTA | 8.18 | 1.42 | -0.504 | 1.71 | 0.0645 | 3.92 | 2.99 | 0.929 | – | 0.0336 |
| CCTCGGAGGTCAACAGGAGGTCAGAGCTGCCAGA | 4.76 | 5.25 | 1.63 | – | 1.53 | – | 5.7 | – | -0.0592 | -0.488 |
| CGAACGAGGTCACCAGGACAGTGAAGAGGTTGGA | 6.99 | 3.06 | 0.985 | 5.85 | 1.08 | – | 4.89 | 5.37 | – | -0.0539 |
| TATACAGGGTCAAAGGTCAGAGTACGAATGTCGA | 6.32 | 2.64 | 1.68 | – | 2.73 | – | 5.41 | – | 2.47 | 1.85 |
| TGTCAAAGTTCAAAGGTCACGTAAGTATCCACAC | 6.64 | 6.73 | 5.82 | – | 5.52 | – | 5.93 | – | 4.45 | 3.14 |
| ATATGTAGGTTAGGGTCAGTCAGAAAGTAGGGAA | 6.71 | 2.59 | 1.6 | 3.41 | 2.63 | 3.22 | 3.34 | 2.64 | – | 1.66 |
| CAAACGAGGTCAAAGGTCAAAGTCGAGCCAACCA | 8.38 | 7.87 | 5.27 | – | 6.67 | – | 5.59 | – | 5.96 | 5.7 |
| CTATGTAGGTTAGGGGGGTCATTCAGTTTGAAAG | 6.9 | 4.93 | 11.2 | 5.88 | 3.17 | 4.13 | 4.06 | 6.22 | – | – |
| CAAACAAGGTCACAGAGGTCAAAGTCCGTGCGTA | 7.16 | 6.67 | 14.1 | – | 3.72 | – | 5.85 | – | 3.22 | 4.2 |
| CCGAGGAGGTTACGAGGGGGCATTCAGTGCGAAT | 3.07 | 1.6 | 6.9 | 3.97 | -0.256 | 2.89 | 2.52 | 6.25 | – | – |
| TGTCAAAGGTCAAAGGTAACGTAAGTATCCACAC | 7.56 | 5.28 | 1.31 | – | 3.71 | – | 5.11 | – | 5.45 | 6.39 |
| TGTCAAAGTTCAAAGGTTACGTAAGTATCCACAC | 5.16 | 3.27 | 4.04 | – | 1.12 | – | 4.75 | – | 1.58 | 1.43 |

| Sequence | PBM binding z-score [1] | PBM binding z-score [2] | PBM binding z-score [3] | PBM binding z-score [4] | PBM binding z-score [5] | PBM binding z-score [6] | PBM binding z-score [7] | PBM binding z-score [8] | PBM binding z-score [9] | PBM binding z-score [10] |
| --- | --- | --- | --- | --- | --- | --- | --- | --- | --- | --- |
| ACTCGGAGGTCAAAGGTCAGAGCTACGCCAGTGA | 6.2 | 6.27 | 1.87 | – | 3.86 | – | 5.48 | – | 2.13 | 2.31 |
| CTATGTAGGTCAAGGGGGTCATTCAGTTTGAAAG | 9.07 | 5.3 | 13.1 | – | 2.29 | 5.06 | 4.85 | – | – | – |
| TCGTGTAGGTTACGGGGGCATTCAGGGATGAAGA | 6.27 | 3.1 | 2.98 | 3.71 | 1.46 | 3.34 | 2.92 | 3.98 | – | – |
| CAAACAAGGTCACCGGAAGGTCAAAGTCCGCATG | 6.66 | 10.2 | 4.84 | – | 5.98 | – | 5.88 | – | 3.88 | 3.51 |
| ATATGTAGGTTGGGGTCATTCAGAAAGTAGGGAA | 4.46 | 3.59 | 3.64 | 6.42 | 3.34 | 3.75 | 4.06 | 6.18 | – | 2.36 |
| CGAACTAGGTCTAAGGACAGTGAAAGGCGACGTA | 1.78 | -0.156 | -0.563 | 0.0659 | -0.52 | 0.287 | 0.133 | -0.521 | – | -0.598 |
| CGTCAAAGGTCATAGGAGGTCAGTGAAGACAGAT | 6.23 | 5.41 | 4.17 | – | 3.82 | – | 5.95 | – | 1.59 | 3.77 |
| CTATGTAGGTTACGGGGGTCATTCAGTTTGAAAG | 7.98 | 2.65 | 10.9 | 6.09 | 0.56 | 3.71 | 4.09 | 6.2 | – | – |
| CTATGTAGGTTAAGGGAGTCATTCAGTTTGAAAG | 6.74 | 0.863 | 0.389 | 0.462 | 0.236 | 0.814 | 0.609 | – | – | – |
| CCGAATAGGTTACGAGGGGGCATTCAGTGCGAAT | 3.59 | 2.64 | 5.9 | 3.8 | 0.865 | 2.89 | 2.69 | 5.5 | – | – |
| CCAACTAGGTCAAAGGACAGTGAAAGGCGACGTA | 7.88 | 1.68 | 0.436 | 2.36 | 0.964 | 4.07 | 3.15 | 1.09 | – | 0.729 |
| ATCGAAAGGTCAAAGGTGAGTATACCCACCCGAA | 6.1 | 4.41 | 1.6 | – | 3.03 | – | 5.31 | – | 3.13 | 3.86 |
| CGAACTAGGTCAAAGGACATTGAAAGGCGACGTA | 8.46 | 2.37 | 0.177 | 2.7 | 0.467 | 3.96 | 3.01 | 1.39 | – | 2.63 |
| CCGAGAAGGTTACGAGGGGGCATTCAGTGCGAAT | 2.5 | 2.11 | 5.71 | 4.07 | 0.612 | 3.24 | 2.66 | 5.85 | – | – |
| CGAACAAGGTCACCAGGACAGTGAAGAGGTTGGA | 6.18 | 4.85 | 1.1 | 5.71 | 3.06 | 5.3 | 4.07 | 4.68 | – | 1.95 |
| CAAACGAGGTCACAGAGGTCAAAGTCCGTGCGTA | 7.63 | 7.88 | 15.3 | – | 5.39 | – | 5.83 | – | 3.35 | 5.12 |
| CTATGTGGGTTAAGGGGGTCATTCAGTTTGAAAG | 7.71 | 6.11 | 12.1 | 5.68 | 3.73 | 3.91 | 4.44 | 6.07 | – | – |
| CGAACGAGGTCAAAGGACAGTGAAAGGCGACGTA | 6.29 | 6.42 | 1.74 | 5.86 | 0.557 | 5.01 | 3.88 | 5.26 | – | 3.98 |
| GCTTACGGGTCAAAGGTCATAGCATGAATAGAAT | 7.02 | 4.66 | 1.47 | – | 2.21 | – | 5.12 | – | 2.05 | 1.67 |

Source: the supplement of paper PMC6555819
